In the supplement of paper PMC6411743:
± gives the standard deviation of the averaged measurements. About 5,400 targets were measured; listed, in parts, are those with the largest changes and a random draw of the rest.

Compound: Nc1nc2c(ncn2[C@@H]2O[C@H](COP(=O)(O)OP(=O)(O)OP(=O)(O)O)[C@@H](O)[C@H]2O)c(=O)[nH]1 [guanosine triphosphate]
Assay: NP40-soluble protein abundance relative to vehicle (solubility fold change) (ratio); higher = more soluble protein in presence of GTP
Procedure: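 Solubility proteome profiling in Jurkat crude lysate. Lysate was treated with Mg-GTP (0.1-10 mM) for 10 min at room temperature and 3 min at 37 °C, then solubilised with 0.8% NP40 and benzonase, followed by ultracentrifugation. Proteins were quantified by TMT10 LC-MS/MS; the value is the NP40-soluble abundance relative to the NP40-processed vehicle, from 3 independent experiments.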

UniProt Q63HQ0, sequence (Q63HQ0 whole entry): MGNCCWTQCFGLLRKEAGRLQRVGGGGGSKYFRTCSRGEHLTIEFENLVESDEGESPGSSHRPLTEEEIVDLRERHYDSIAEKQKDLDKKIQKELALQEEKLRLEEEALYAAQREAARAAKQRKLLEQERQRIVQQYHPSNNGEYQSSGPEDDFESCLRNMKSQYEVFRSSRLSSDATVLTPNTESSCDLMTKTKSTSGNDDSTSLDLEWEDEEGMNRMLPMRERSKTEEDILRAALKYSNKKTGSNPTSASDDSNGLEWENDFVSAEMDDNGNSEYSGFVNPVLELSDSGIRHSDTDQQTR
UniProt Q68D91, sequence (Q68D91 whole entry): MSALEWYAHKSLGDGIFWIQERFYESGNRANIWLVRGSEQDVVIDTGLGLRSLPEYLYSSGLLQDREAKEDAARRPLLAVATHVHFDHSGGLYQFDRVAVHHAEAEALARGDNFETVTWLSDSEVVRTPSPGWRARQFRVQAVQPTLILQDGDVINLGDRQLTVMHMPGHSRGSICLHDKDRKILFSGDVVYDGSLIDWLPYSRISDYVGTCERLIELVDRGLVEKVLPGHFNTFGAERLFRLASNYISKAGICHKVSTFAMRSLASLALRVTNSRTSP
UniProt Q8IXB1, sequence (Q8IXB1 whole entry): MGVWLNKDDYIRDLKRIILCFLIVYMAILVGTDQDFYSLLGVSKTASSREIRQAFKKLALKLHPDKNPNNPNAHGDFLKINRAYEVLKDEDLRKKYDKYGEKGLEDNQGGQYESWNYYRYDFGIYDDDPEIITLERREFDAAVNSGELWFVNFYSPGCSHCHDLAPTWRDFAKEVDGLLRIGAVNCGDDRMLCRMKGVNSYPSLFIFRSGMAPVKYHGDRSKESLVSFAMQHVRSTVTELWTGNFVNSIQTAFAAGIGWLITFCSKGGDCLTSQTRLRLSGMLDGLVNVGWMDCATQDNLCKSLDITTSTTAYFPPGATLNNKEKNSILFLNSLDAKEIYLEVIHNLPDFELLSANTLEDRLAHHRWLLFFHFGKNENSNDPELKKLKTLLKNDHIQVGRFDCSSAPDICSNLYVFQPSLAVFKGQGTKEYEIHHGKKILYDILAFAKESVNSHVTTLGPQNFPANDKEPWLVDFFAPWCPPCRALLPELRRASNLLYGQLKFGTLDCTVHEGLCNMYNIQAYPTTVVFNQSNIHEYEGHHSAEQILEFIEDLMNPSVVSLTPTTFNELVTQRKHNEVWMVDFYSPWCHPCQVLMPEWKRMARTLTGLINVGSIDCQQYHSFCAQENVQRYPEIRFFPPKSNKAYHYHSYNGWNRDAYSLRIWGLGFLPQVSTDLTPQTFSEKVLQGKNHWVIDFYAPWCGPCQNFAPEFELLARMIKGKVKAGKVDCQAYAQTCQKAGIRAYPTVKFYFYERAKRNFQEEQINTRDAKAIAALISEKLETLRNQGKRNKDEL
UniProt Q08211, sequence (Q08211 whole entry): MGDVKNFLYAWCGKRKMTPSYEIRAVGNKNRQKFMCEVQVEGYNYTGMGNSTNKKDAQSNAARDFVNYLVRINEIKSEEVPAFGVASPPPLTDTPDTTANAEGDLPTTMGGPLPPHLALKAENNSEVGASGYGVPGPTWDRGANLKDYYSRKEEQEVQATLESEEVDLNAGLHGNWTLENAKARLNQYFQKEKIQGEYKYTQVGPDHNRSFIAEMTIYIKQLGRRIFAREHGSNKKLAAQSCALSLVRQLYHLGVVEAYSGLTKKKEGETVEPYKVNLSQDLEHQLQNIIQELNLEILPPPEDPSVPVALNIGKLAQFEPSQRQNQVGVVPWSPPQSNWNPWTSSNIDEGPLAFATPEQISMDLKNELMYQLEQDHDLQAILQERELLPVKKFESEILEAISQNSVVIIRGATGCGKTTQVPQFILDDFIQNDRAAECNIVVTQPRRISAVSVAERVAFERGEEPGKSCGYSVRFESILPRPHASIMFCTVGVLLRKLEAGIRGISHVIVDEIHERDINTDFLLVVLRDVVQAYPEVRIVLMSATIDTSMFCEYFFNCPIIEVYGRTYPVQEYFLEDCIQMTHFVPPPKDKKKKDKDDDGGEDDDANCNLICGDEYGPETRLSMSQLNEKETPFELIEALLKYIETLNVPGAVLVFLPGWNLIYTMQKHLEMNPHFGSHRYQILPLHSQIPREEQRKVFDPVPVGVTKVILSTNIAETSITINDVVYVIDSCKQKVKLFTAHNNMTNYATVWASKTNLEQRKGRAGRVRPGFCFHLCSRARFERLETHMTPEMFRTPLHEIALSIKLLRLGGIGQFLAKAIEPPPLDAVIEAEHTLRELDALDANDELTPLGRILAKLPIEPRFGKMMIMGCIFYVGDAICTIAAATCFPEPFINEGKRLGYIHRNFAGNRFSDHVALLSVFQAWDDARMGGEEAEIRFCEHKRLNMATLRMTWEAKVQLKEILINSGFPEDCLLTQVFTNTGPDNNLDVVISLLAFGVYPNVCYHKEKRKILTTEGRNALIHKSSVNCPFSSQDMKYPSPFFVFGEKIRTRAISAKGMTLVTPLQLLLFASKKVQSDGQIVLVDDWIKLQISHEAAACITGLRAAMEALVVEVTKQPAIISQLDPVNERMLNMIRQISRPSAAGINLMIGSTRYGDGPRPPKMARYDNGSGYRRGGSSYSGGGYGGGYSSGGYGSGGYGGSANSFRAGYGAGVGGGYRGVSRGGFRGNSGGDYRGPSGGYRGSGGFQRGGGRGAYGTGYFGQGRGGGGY
UniProt Q86U44, sequence (Q86U44 whole entry): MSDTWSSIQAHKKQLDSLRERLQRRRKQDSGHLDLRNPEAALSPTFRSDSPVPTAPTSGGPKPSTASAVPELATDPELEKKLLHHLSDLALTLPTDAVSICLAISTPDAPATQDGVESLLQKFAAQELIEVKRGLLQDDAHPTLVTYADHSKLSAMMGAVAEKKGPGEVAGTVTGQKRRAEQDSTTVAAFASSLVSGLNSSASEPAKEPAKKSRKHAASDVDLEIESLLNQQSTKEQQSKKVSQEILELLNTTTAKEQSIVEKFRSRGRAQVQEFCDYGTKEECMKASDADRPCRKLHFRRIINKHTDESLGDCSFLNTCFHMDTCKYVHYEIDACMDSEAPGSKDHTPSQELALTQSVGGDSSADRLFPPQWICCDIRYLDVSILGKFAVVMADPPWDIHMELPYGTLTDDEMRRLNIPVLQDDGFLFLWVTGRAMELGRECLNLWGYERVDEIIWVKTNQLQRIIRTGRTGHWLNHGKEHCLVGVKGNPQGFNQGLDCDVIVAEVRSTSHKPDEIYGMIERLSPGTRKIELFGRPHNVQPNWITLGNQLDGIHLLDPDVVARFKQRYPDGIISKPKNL

Target	NP40-soluble protein abundance (concentration: 0.1mM)	NP40-soluble protein abundance (concentration: 0.5mM)	NP40-soluble protein abundance (concentration: 1mM)	NP40-soluble protein abundance (concentration: 2mM)	NP40-soluble protein abundance (concentration: 4mM)	NP40-soluble protein abundance (concentration: 6mM)	NP40-soluble protein abundance (concentration: 8mM)	NP40-soluble protein abundance (concentration: 10mM)
DHX9 (UniProt Q08211)	1.03 ± 0.088	1.13 ± 0.16	1.06 ± 0.17	1.2 ± 0.26	1.32 ± 0.28	1.49 ± 0.37	1.52 ± 0.3	1.64 ± 0.33
UniProt Q63HQ0	0.923 ± 0.075	0.935 ± 0.056	0.951 ± 0.099	0.911 ± 0.13	1.02 ± 0.16	0.961 ± 0.12	0.952 ± 0.091	0.972 ± 0.11
UniProt Q8IXB1|Q8IXB1-2	1.17 ± 0.21	1.06 ± 0.11	1.08 ± 0.1	1.17 ± 0.15	1.1 ± 0.11	1.11 ± 0.16	1.1 ± 0.11	1.06 ± 0.084
MBLAC2 (UniProt Q68D91)	1.09 ± 0.12	1.03 ± 0.1	1 ± 0.11	1.02 ± 0.13	1.01 ± 0.11	0.941 ± 0.13	0.952 ± 0.097	0.929 ± 0.14
METTL3 (UniProt Q86U44)	0.967 ± 0.058	1.01 ± 0.061	0.969 ± 0.062	0.948 ± 0.076	0.911 ± 0.06	0.932 ± 0.058	0.92 ± 0.085	0.931 ± 0.063
